Test results reported in PubChem BioAssay (NCI).
Several values for one entry are separate records, joined by “and”; a condition that tells them apart may be missing. Equal entries are not always repeated. The panel holds about 83,000 compounds, 20% with a hit somewhere; the sample as a whole holds those more often.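 Method: cells in 96-well plates; compound added at one concentration; 48 h incubation; percent growth measured; values under 10 scored active.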 Activity calls are given as the source filed them.

The molecules below were run on T-47D breast (assay: NCI-60 one-dose screen, 48 h (100 = growth as untreated, 0 = no growth, -100 = all killed)). Details: 10 µM unless noted.
`CCc1cc(C)cc(O)c1` was tested, and the growth was 102% (inactive). For `NN1CCOC(c2ccccc2)C1` (stereo not drawn), the growth was 109% (inactive). With `ClCCOCCOc1ccc(C2CCCCC2)cc1` the growth was 96.7% (inactive). With `O=c1n(CC2CO2)c(=O)n(CC2CO2)c(=O)n1CC1CO1` (stereo not drawn) the growth was 53.5% (inactive). `Cc1ccc(S(=O)(=O)c2ccccc2)cc1` was tested, and the growth was 49.7% (inactive). For `O=C(/C=C/c1ccccc1)c1ccccc1`, the growth was 64.6% (inactive). With `Cc1cc(-c2ccc(N=Nc3ccc4c(S(=O)(=O)O)cc(S(=O)(=O)O)c(N)c4c3O)c(C)c2)ccc1N=Nc1ccc2c(S(=O)(=O)O)cc(S(=O)(=O)O)c(N)c2c1O` the growth was 93.1% (inactive). With `c1ccc(CNCCNCc2ccccc2)cc1` the growth was 103% (inactive). `Cc1cc2ccccc2cn1` was tested, and the growth was 104% (inactive) and 107% (inactive). With `OC1COC(OCc2ccccc2)C(O)C1O` (stereo not drawn) the growth was 89% (inactive). With `CCCCCCCCCCCCCCCc1ccc(N)c(OC2OC(CO)C(O)C(O)C2O)c1` (stereo not drawn) the growth was 104% (inactive). With `O=C(O)CCCl` the growth was 110% (inactive). In the case of `C#CCOC(=O)Nc1ccccc1`, the growth is reported as 109% (inactive). For `CC(C)C(C)(C)c1ccc(O)cc1`, the growth was 101% (inactive). `Cc1cc(-c2cc(C)c(O)c(C)c2)cc(C)c1O` was tested, and the growth was 93.7% (inactive). `CC1(C)COC(=S)N1` was tested, and the growth was 99.9% (inactive). For `CCOC(=O)c1c(C)cc(=O)oc1C`, the growth was 102% (inactive). `CC[C@H](CC[C@@H](C)[C@H]1CC[C@H]2[C@@H]3CC=C4C[C@@H](O)CC[C@]4(C)[C@H]3CC[C@]12C)C(C)C` was tested, and the growth was 97.2% (inactive) and 105% (inactive).
